Laboratory results taken from PubChem BioAssay AID1159580 (chemical genetic matrix, 2015).
Hit rate of the full screen: of about 5,500 compounds, about 2,000 (36%) were called active. Inconclusive results (about 18%) are left out. No stated cut-off is given here; in the data, active means normalized growth mostly below about 0.91 (no sharp cut-off); inconclusive means no clear call, values can overlap the other calls; inactive means mostly above about 0.92. This is one part of the list.

Experiment: chemical genetic growth profiling, strain panel (AID 1159580);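 further: tested at 20 µM; growth read once vehicle control cultures reached saturation at 30 °C; 1 = growth at the plate median or of vehicle wells; lower values mean less growth of the strain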
Details: growth OD

Measured: normalized growth

CC[C@H](C)C(=O)O[C@H]1C[C@@H](C)C=C2C=C[C@H](C)[C@H](CC[C@@H]3C[C@@H](O)CC(=O)O3)[C@H]21
inactive: S. cerevisiae deletion strains, locus YJR075W, strain HOC1, active compounds read low 0.997 | S. cerevisiae deletion strains, locus YKL009W, strain mrt4, active compounds read low 0.959 | S. cerevisiae deletion strains, locus YKL068W, active compounds read low 0.988 | S. cerevisiae deletion strains, locus YKL085W, strain MDH1 (second series), active compounds read low 0.993 | S. cerevisiae deletion strains, locus YKL085W, strain MDH1, active compounds read low 0.993 | S. cerevisiae deletion strains, locus YKL160W, strain elf1, active compounds read low 1 | S. cerevisiae deletion strains, locus YKL190W, strain CNB1, active compounds read low 0.992 | S. cerevisiae deletion strains, locus YKR001C, strain vps1, active compounds read low 0.986 | S. cerevisiae deletion strains, locus YKR026C, strain gcn3, active compounds read low 0.999 | S. cerevisiae deletion strains, locus YKR091W, strain srl3, active compounds read low 1 | S. cerevisiae deletion strains, locus YLL001W, strain dnm1, active compounds read low 1.02 | S. cerevisiae deletion strains, locus YLL026W, active compounds read low 1.01 | S. cerevisiae deletion strains, locus YLL041C, strain sdh2, active compounds read low 1 | S. cerevisiae deletion strains, locus YLR027C, strain aat2, active compounds read low 1.01 | S. cerevisiae deletion strains, locus YLR039C, strain RIC1, active compounds read low 0.971 | S. cerevisiae deletion strains, locus YLR058C, strain SHM2, active compounds read low 0.957 | S. cerevisiae deletion strains, locus YLR102C, strain apc9, active compounds read low 0.994 | S. cerevisiae deletion strains, locus YLR113W, strain HOG1, active compounds read low 1 | S. cerevisiae deletion strains, locus YLR221C, strain rsa3, active compounds read low 1.01 | S. cerevisiae deletion strains, locus YLR258W, strain gsy2, active compounds read low 1.01 | S. cerevisiae deletion strains, locus YLR262C, strain YPT6 (second series), active compounds read low 1.11 | S. cerevisiae deletion strains, locus YLR262C, strain YPT6, active compounds read low 0.916 | S. cerevisiae deletion strains, locus YLR268W, strain sec22, active compounds read low 1.06 | S. cerevisiae deletion strains, locus YLR320W, strain mms22, active compounds read low 0.992 | S. cerevisiae deletion strains, locus YLR330W, strain CHS5, active compounds read low 0.969 | S. cerevisiae deletion strains, locus YLR342W, strain FKS1 (second series), active compounds read low 0.968 | S. cerevisiae deletion strains, locus YLR342W, strain FKS1, active compounds read low 1 | S. cerevisiae deletion strains, locus YLR357W, strain rsc2, active compounds read low 0.908 | S. cerevisiae deletion strains, locus YLR370C, strain arc18, active compounds read low 1.02 | S. cerevisiae deletion strains, locus YLR371W, strain rom2, active compounds read low 0.982 | S. cerevisiae deletion strains, locus YLR384C, strain iki3, active compounds read low 1.01 | S. cerevisiae deletion strains, locus YLR418C, strain cdc73, active compounds read low 0.908 | S. cerevisiae deletion strains, locus YML016C, strain PPZ1, active compounds read low 0.977 | S. cerevisiae deletion strains, locus YML032C, strain rad52, active compounds read low 1.01 | S. cerevisiae deletion strains, locus YML120C, strain ndi1, active compounds read low 1.01 | S. cerevisiae deletion strains, locus YML124C, strain tub3, active compounds read low 0.98 | S. cerevisiae deletion strains, locus YMR058W, strain fet3, active compounds read low 1 | S. cerevisiae deletion strains, locus YMR078C, strain ctf18, active compounds read low 0.987 | S. cerevisiae deletion strains, locus YMR125W, strain sto1, active compounds read low 0.984 | S. cerevisiae deletion strains, locus YMR129W, active compounds read low 1.01 | S. cerevisiae deletion strains, locus YMR205C, strain PFK2, active compounds read low 1 | S. cerevisiae deletion strains, locus YMR223W, strain ubp8, active compounds read low 0.948 | S. cerevisiae deletion strains, locus YMR231W, strain pep5, active compounds read low 0.998 | S. cerevisiae deletion strains, locus YMR263W, strain SAP30, active compounds read low 0.987 | S. cerevisiae deletion strains, locus YMR307W, strain GAS1, active compounds read low 0.984 | S. cerevisiae deletion strains, locus YNL067W, strain RPL9B, active compounds read low 1.01 | S. cerevisiae deletion strains, locus YNL071W, strain lat1, active compounds read low 1.01 | S. cerevisiae deletion strains, locus YNL128W, strain TEP1, active compounds read low 0.97 | S. cerevisiae deletion strains, locus YNL153C, strain GIM3, active compounds read low 1.02 | S. cerevisiae deletion strains, locus YNL183C, strain NPR1, active compounds read low 0.939 | S. cerevisiae deletion strains, locus YNL209W, strain ssb2, active compounds read low 1.01 | S. cerevisiae deletion strains, locus YNL233W, strain BNI4, active compounds read low 1.01 | S. cerevisiae deletion strains, locus YNL248C, strain rpa49, active compounds read low 1.01 | S. cerevisiae deletion strains, locus YNL250W, strain rad50, active compounds read low 0.958 | S. cerevisiae deletion strains, locus YNL271C, strain bni1, active compounds read low 0.994 | S. cerevisiae deletion strains, locus YNL298W, strain CLA4, active compounds read low 0.99 | S. cerevisiae deletion strains, locus YNL307C, strain MCK1, active compounds read low 0.948 | S. cerevisiae deletion strains, locus YNL322C, strain KRE1 (second series), active compounds read low 1.02 | S. cerevisiae deletion strains, locus YNL322C, strain KRE1, active compounds read low 0.986 | S. cerevisiae deletion strains, locus YNR049C, strain mso1, active compounds read low 1.01 | S. cerevisiae deletion strains, locus YNR052C, strain pop2, active compounds read low 0.999 | S. cerevisiae deletion strains, locus YOL006C, strain TOP1, active compounds read low 0.953 | S. cerevisiae deletion strains, locus YOL012C, strain htz1 0.797 | S. cerevisiae deletion strains, locus YOL147C, strain pex11, active compounds read low 0.986 | S. cerevisiae deletion strains, locus YOR001W, strain rrp6, active compounds read low 1.02 | S. cerevisiae deletion strains, locus YOR061W, strain CKA2, active compounds read low 0.964 | S. cerevisiae deletion strains, locus YOR069W, strain VPS5, active compounds read low 0.981 | S. cerevisiae deletion strains, locus YOR070C, strain gyp1, active compounds read low 1 | S. cerevisiae deletion strains, locus YOR080W, strain dia2, active compounds read low 0.998 | S. cerevisiae deletion strains, locus YOR083W, strain WHI5, active compounds read low 1 | S. cerevisiae deletion strains, locus YOR106W, strain vam3, active compounds read low 0.99 | S. cerevisiae deletion strains, locus YOR136W, strain idh2, active compounds read low 0.98 | S. cerevisiae deletion strains, locus YOR144C, strain elg1, active compounds read low 0.993 | S. cerevisiae deletion strains, locus YOR184W, strain ser1, active compounds read low 0.94 | S. cerevisiae deletion strains, locus YOR231W, strain MKK1, active compounds read low 0.983 | S. cerevisiae deletion strains, locus YOR265W, strain rbl2, active compounds read low 1.01 | S. cerevisiae deletion strains, locus YOR270C, strain vph1, active compounds read low 0.881 | S. cerevisiae deletion strains, locus YOR290C, strain snf2, active compounds read low 1.02 | S. cerevisiae deletion strains, locus YOR316C, strain cot1, active compounds read low 0.993 | S. cerevisiae deletion strains, locus YPL051W, strain arl3, active compounds read low 0.999 | S. cerevisiae deletion strains, locus YPL055C, strain LGE1, active compounds read low 0.939 | S. cerevisiae deletion strains, locus YPL078C, strain atp4, active compounds read low 1.01 | S. cerevisiae deletion strains, locus YPL106C, strain sse1, active compounds read low 1.06 | S. cerevisiae deletion strains, locus YPL240C, strain hsp82, active compounds read low 1.01 | S. cerevisiae deletion strains, locus YPL241C, strain CIN2, active compounds read low 0.979 | S. cerevisiae deletion strains, locus YPL256C, strain CLN2, active compounds read low 1.02 | S. cerevisiae deletion strains, locus YPR119W, strain clb2, active compounds read low 0.986 | S. cerevisiae deletion strains, locus YPR141C, strain kar3, active compounds read low 0.971 | S. cerevisiae deletion strains, locus YPR163C, strain tif3, active compounds read low 0.995 | S. cerevisiae deletion strains, locus YPR167C, strain met16, active compounds read low 0.99 | S. cerevisiae deletion strains, strain wtn01, active compounds read low 1.01 | S. cerevisiae strains, strain wild type, active compounds read low 0.963
